High-throughput results deposited in PubChem BioAssay by Broad Institute.
GSIS activator = GLuc luminescence reporter in INS-1E cells, primary screen for activators of glucose-dependent secretion of insulin | 370,000 tested, 0.61% active | activation, % at 16.6 µM | AID 743287, 2014 | INS-1E GLuc reporter insulin secretion, 2-3 h;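 active means lowest replicate activation of at least 40%, so every replicate reaches that level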;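 further: 0% = median of neutral control wells and 100% = median of IBMX positive control wells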
PGC1a acetyl inh = inhibitors of PGC1a acetylation signal, primary screen, cell-based, U2OS, AlphaScreen, inhibitor mode | AlphaScreen anti-acetyl-lysine; with virally co-expressed GCN5 acetyltransferase | inhibition, % at 15.6 µM | 350,000 tested, 0.17% active | AID 651687, 2012;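 active means every replicate shows inhibition of at least 40%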;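 further: 0% = neutral control wells and 100% = positive control wells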
DENV2 CPE = inhibitors of DENV2 cytopathic effect, primary screen, cell-based, plate reader, single concentration; CPE inhibition, % at 9.99 µM; DENV2-infected cells, cytopathic effect rescue; 350,000 tested, 1.7% active; in the data active means CPE inhibition above about 20%, passing the limit was not always enough; tested in BHK-21 cells;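 further: 0% = median of neutral control wells and 100% = median of positive control wells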
CaV13 ICDI inh = Disruptors of the CACNA1D IQ motif to Ca2+-dependent inactivation inhibitor domain association, primary screening, Förster resonance energy transfer in intact living …; HEK cells, CFP/YFP FRET ICDI-IQ, plate reader, 10 min; percent FRET-ratio fall versus neutral wells; inhibition, % at 12.3 µM; 340,000 tested, 0.098% active; AID 743397;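 active means mean replicate inhibition of at least 30% and at least 1% of replicates passing that level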;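 further: 0% = median of the neutral control wells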
ERAP1 HTS inh = human ERAP1 aminopeptidase inhibitors, primary screen, biochemical, single point, plate reader; inhibition, % at 10.7 µM; 340,000 tested, 0.15% active; Endoplasmic reticulum aminopeptidase 1 (Homo sapiens), Q9NZ08; recombinant ERAP1, Leu-AMC fluorescence, 60 min;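 active means mean replicate inhibition of at least 30%, or all replicates individually reaching that 30% level; inactive means mean below 30% and not every replicate reaching it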;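 further: 0% = neutral control wells and 100% = L-leucinethiol positive control wells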
Target sequence (Q9NZ08 whole entry, looked up): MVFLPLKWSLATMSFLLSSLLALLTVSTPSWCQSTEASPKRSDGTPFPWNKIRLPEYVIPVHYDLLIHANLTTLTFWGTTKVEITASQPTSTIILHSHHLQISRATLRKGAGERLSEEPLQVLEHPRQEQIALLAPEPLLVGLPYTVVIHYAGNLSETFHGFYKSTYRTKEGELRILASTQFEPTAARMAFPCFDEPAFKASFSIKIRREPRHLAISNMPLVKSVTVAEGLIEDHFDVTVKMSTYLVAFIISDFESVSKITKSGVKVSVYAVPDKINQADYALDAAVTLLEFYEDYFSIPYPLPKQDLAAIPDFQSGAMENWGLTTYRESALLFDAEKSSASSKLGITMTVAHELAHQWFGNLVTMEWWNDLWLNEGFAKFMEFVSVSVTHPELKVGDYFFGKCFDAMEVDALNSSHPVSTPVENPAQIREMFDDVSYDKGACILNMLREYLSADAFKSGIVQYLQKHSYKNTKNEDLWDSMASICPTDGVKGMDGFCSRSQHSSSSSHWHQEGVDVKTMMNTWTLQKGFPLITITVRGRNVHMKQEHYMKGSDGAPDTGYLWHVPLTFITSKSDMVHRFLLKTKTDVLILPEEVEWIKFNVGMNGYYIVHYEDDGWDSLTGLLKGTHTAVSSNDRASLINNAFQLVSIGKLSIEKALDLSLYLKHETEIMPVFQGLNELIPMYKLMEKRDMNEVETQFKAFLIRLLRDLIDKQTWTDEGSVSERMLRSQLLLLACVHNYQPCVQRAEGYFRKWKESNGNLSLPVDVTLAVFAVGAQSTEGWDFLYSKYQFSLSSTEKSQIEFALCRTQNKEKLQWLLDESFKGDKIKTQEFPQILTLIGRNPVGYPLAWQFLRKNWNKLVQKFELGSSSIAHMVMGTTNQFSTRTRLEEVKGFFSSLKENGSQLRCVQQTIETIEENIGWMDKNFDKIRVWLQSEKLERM
Ecoli rRNA inh = reduced GFP signal of wild-type E. coli, primary screen, bacterial rRNA inhibitor project, GFP/RFP fluorescence, OD600, single point; 350,000 tested, 1.6% active; E. coli WT GFP vs humanized-ribosome RFP mutants, 24 h; stronger effect = lower value; DMSO median 0, no signal -100; GFP signal change (wild-type ribosome), % (concentration not given with the values); AID 720706, 2013;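 active means significant combined selectivity score with lowered wild-type GFP, culture density cut under 30%, mutant RFP and density less affected; inactive means any of these conditions unmet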
Starred values were filed as active, the others as inactive; ? = inconclusive; / = no result shown; ! = not active in a repeat. Compounds with a hit are over-represented: about 3.2% of the library has one in this group of screens.

SMILES | GSIS activator | PGC1a acetyl inh | DENV2 CPE | CaV13 ICDI inh | ERAP1 HTS inh | Ecoli rRNA inh
O=C(Nc1ccc(F)cc1)N[C@H]1CC[C@H](CCNS(=O)(=O)c2cccc(Cl)c2)O[C@@H]1CO | -12 | 3 | -10 | -4 | -1 | -17*!
CC(=O)N1CC(=O)N2[C@@H](CO)[C@@H](c3ccc(C#Cc4cccnc4)cc3)[C@@H]2C1 | -7 | 16 | 4 | / | 0 | 8
C[C@@H]1CN([C@@H](C)CO)C(=O)c2cc(NS(=O)(=O)c3cn(C)cn3)ccc2O[C@@H]1CN(C)C(=O)Nc1ccccc1 | -8 | -9 | 6 | / | -3 | 2
O=C(CSc1nnnn1C1CCCCC1)NCCc1ccccc1 | -2 | 4 | -6 | -9 | 2 | -28*
COCC(=O)Nc1ccc2c(c1)C(=O)N(C)C[C@H](OC)[C@@H](C)CN(Cc1ccccc1OC)[C@@H](C)CO2 | -11 | 9 | -4 | / | 0 | 2
CCN1C[C@@H]2[C@@H]3C(=O)N(Cc4ccccc4)C(=O)[C@@H]3[C@](CC)(C1=O)N2C(=O)c1ccc(Br)cc1 | -14 | 8 | -4 | -10 | -8 | -5
C[C@@H]1CN([C@@H](C)CO)C(=O)c2cc(-c3cncnc3)cnc2O[C@H]1CN(C)C(=O)Nc1ccc2c(c1)OCO2 | 7 | 3 | 47* | / | 0 | 5
OCCNc1nc2ccccc2nc1NCCO | / | 7 | 10 | -19 | / | /
Cc1noc(C)c1S(=O)(=O)N(C)C[C@H]1OCCCC[C@@H](C)Oc2ccc(NS(=O)(=O)c3ccc(Cl)cc3)cc2C(=O)N([C@@H](C)CO)C[C@H]1C | -23 | -30 | -14 | / | 3 | -5
COC(=O)C[C@H]1C[C@@H]2c3cc(NC(=O)CC4CC4)ccc3O[C@@H]2[C@@H](CO)O1 | 5 | 0 | -6 | / | -1 | 2
N#Cc1c(NC(=O)/C=C/c2ccco2)sc2c1CCCC2 | / | / | -12 | -5 | 3 | -12
Cc1ccc(S(=O)(=O)N(C)C[C@H]2Oc3c(NC(=O)Nc4cccc5ccccc45)cccc3C(=O)N([C@H](C)CO)C[C@@H]2C)cc1 | -1 | -7 | 35* | / | 0 | 0
O=C1N[C@@H](Cc2ccccc2)COCc2cn(nn2)CC[C@H]1Cc1ccc(Cl)cc1 | -13 | / | / | / | / | 1
O=C(O)c1ccc(N/N=C/c2ccc(-c3cccc(Cl)c3)o2)cc1 | -7 | -20 | -6 | -1 | -25 | -39*
C[C@@H]1CN([C@H](C)CO)C(=O)c2cc(NC(=O)Nc3ccc(F)cc3)ccc2O[C@@H]1CN(C)S(=O)(=O)c1ccc(F)cc1 | -5 | 3 | 18 | / | 3 | 3
COc1ccc(-c2cnc3c(c2)C(=O)N([C@@H](C)CO)C[C@@H](C)[C@@H](CN(C)Cc2ccc(C(=O)O)cc2)O3)cc1 | 36 | 17 | 2 | / | 2 | -1
COc1ccccc1-n1c(SCC(=O)O)nc2c(sc(=S)n2-c2ccc(C)c(C)c2)c1=O | / | / | 1 | -4 | -4 | -21*
CCc1nc2nc(C)c(NS(=O)(=O)c3ccc(Br)s3)c(=O)n2[nH]1 | -1 | 0 | 44* | -4 | 3 | -7
O=C(Cc1cccc(NC(=O)C2CCCN(C(=O)C3CCCC3)C2)c1)Nc1ccc(C(=O)N2CCOCC2)cc1 (stereo not drawn) | 2 | / | 27* | -7 | 1 | 5
C[C@H](CO)N1C[C@H](C)[C@H](CN(C)C(=O)NC2CCCCC2)OCCCC[C@H](C)Oc2ccc(NC(=O)C3CCCCC3)cc2C1=O | -21 | 8 | 0 | / | -1 | -2
C[C@H](CO)N1C[C@H](C)[C@H](CN(C)S(=O)(=O)c2ccccc2)OCCCC[C@H](C)Oc2ccc(NC(=O)Nc3ccc(F)cc3)cc2C1=O | -3 | -3 | 22* | / | 2 | -1
COc1cccc(C2c3cc4c(cc3OC(N3CCCC3)C2C)OCO4)c1O (stereo not drawn) | / | 6 | -1 | -9 | 3 | -20*
CCCCOc1ccc(C(=O)NCCN2CCC(n3c(=O)[nH]c4ccccc43)CC2)cc1 | -32 | / | 4 | -10 | -3 | -45*
Cc1ccc2nc(NC(=O)CSc3nc(=O)n(CCN(C)C)c4c3CCCC4)sc2c1 | 376* | -6 | 5 | -6 | -2 | 11
Cc1ccc(NC(=O)c2ncn(CCCN3CCN(c4ccccn4)CC3)n2)cc1C | 5 | 2 | 11 | -7 | / | -22*
SMILES | GSIS activator | PGC1a acetyl inh | DENV2 CPE | CaV13 ICDI inh | ERAP1 HTS inh | Ecoli rRNA inh
O=[N+]([O-])c1cccc(COc2ccccc2CN2CCCCC2)c1 | 56* | 3 | -3 | -4 | -2 | 11
COc1ccc(-c2ccc([C@H]3[C@@H](CO)N4CCCCN(CC5CCOCC5)C[C@H]34)cc2)cc1 | -2 | 9 | 33* | / | -1 | -1
CCNC(=O)Nc1ccc2c(c1)C(=O)N(C)[C@@H]1CC[C@@H](CC(=O)NCc3ccc(F)cc3)O[C@H]1CO2 | 13 | 5 | 1 | / | 5 | 3
CN1CCN(C(=O)C[C@@H]2C[C@@H]3c4cc(NC(=O)NC5CCCCC5)ccc4O[C@@H]3[C@@H](CO)O2)CC1 | 4 | -2 | 29* | / | -4 | 5
Nc1c(C(=O)NCc2ccco2)c2nc3ccccc3nc2n1CCc1ccccc1 | -12 | / | -5 | ? | 10 | -28*
CCN(C(=O)COC(=O)c1cc(-c2ccccc2)nn1-c1ccccc1)C1CCS(=O)(=O)C1 (stereo not drawn) | / | -4 | -3 | 1 | 2 | -31*
O=C1CCC(=O)N[C@H](c2ccc(F)cc2)C/C=C\C[C@@H](c2ccc(F)cc2)N1 | -6 | / | / | / | / | -2
NC1=NC[C@@H](Cc2ccc(O)cc2)N1CCC12CC3CC(CC(C3)C1)C2 | 184* | 6 | -2 | -11 | 1 | -36
Cc1ccc(-c2nc3cnccn3c2Nc2ccc3c(c2)OCO3)o1 | / | 6 | 5 | -8 | 12 | -17*
CO[C@H]1CN(C)C(=O)c2cc(NS(=O)(=O)c3cccc(F)c3)ccc2OC[C@@H](C)N(Cc2cc(F)ccc2F)C[C@H]1C | -25 | -5 | -11 | / | -1 | 0
O=C(Cc1ccc([N+](=O)[O-])cc1)Nc1cc(C(F)(F)F)cc(C(F)(F)F)c1 | -1 | -8 | 14 | -5 | 5 | -29*
COc1ccc(NC(=O)Nc2ccc3c(c2)C(=O)N([C@@H](C)CO)C[C@@H](C)[C@@H](CN(C)S(=O)(=O)c2ccc(Cl)cc2)O3)cc1 | -6 | -2 | 2 | / | 3 | 0
O=C(N[C@@H]1CC[C@@H](CCn2cc(C3CC3)nn2)O[C@H]1CO)c1cccnc1 | 8 | -11 | -6 | / | 0 | -1
C(#Cc1ccccc1)C[N+]1(CC#Cc2ccccc2)CCCC1 | -11 | 1 | -3 | -3 | -3 | -44*
COc1ccccc1CNC(=O)C(=O)Nc1ccc(C(=O)N2CCC(C)CC2)cc1 | -24 | 3 | 65* | -3 | -5 | 5
O=C(Nc1ccccc1F)N[C@H]1CC[C@@H](CC(=O)N2CCCCC2)O[C@H]1CO | 8 | 1 | -4 | / | -5 | -3
O=C1CNC[C@H]2[C@H](c3ccc(C#CC4CCCCC4)cc3)[C@@H](CO)N12 | 7 | 3 | 2 | / | -7 | -2
O=C(Nc1ccccc1Br)C1CCN(S(=O)(=O)c2cccs2)CC1 | 6 | -10 | 5 | -6 | -1 | -16*
